# Assay results: paper PMC5540273 (PLoS ONE, 2017)
# Experiments:
# [1] = system: RPS6KA5(Kin.Dom.2-C-terminal)
# [2] = system: T1, RSK1(Kin.Dom.2-C-terminal)
# T1 construct: gene RPS6KA1
# [3] = system: T2, RSK2(Kin.Dom.2-C-terminal)
# T2 construct: gene RPS6KA3
# [4] = system: T3, RSK3(Kin.Dom.2-C-terminal)
# T3 construct: gene RPS6KA2
# SNARK = system: T4, SNARK
# T4 construct: gene NUAK2
# 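Also: kd values determined as follow-up on hits from a single-replicate KINOMEscan panel screen.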
smiles,measurement,setting,value
Cc1cccc(-c2cc(Nc3ccncc3)c3ccccc3n2)n1 [GSK223675],Kd,[1],> 10 µM
Cc1ccccc1-n1cnc2c(N)ncnc21 [SKF-97510],Kd,[2],> 10 µM
same,Kd,SYK,> 10 µM
Nc1nc(-c2nccs2)c(-c2ccnc3ccccc23)s1 [GW693542],Kd,[3],> 10 µM
CS(=O)(=O)c1ccc(-c2c(-c3ncn[nH]3)sc(N3CCOCC3)c2C#N)cc1,Kd,[4],> 10 µM
COc1cc2ncn(-c3cc(OCC4CCCO4)c(C(N)=O)s3)c2cc1OC (centres unmarked) [GSK204607],Kd,SIK2,> 10 µM
same,Kd,STK35,3.6 µM
CC1=C(C(=O)Nc2cc3cn[nH]c3cc2F)C(c2ccc(C(F)(F)F)cc2)CC(=O)N1 (centres unmarked) [GSK429286],Kd,SNARK,0.47 µM
Cn1cncc1-c1ccc2ncnc(Nc3ccc(OCc4ccccc4)cc3)c2c1 [GW320571],Kd,SNRK,8.7 µM
Nc1ncnc2[nH]c(-c3ccccc3)nc12 [AH5015],Kd,SNRK,> 10 µM
Fc1cc(Cl)ccc1Nc1ccnc2cc(-c3ccc(CN4CCCCC4)o3)ccc12 [GW560116],Kd,SRC,4.4 µM
O=C1NC(=O)C(N2CCc3ccccc32)=C1c1ccccc1Cl [SB-373598],Kd,SRMS,> 10 µM
same,Kd,TAOK2,> 10 µM
Cc1ccc(C(=O)Nc2ccc(Nc3ccnc4cc(-c5ccccn5)ccc34)cc2O)cc1.Cl [GW440146],Kd,SRMS,0.35 µM
COc1cccc(-c2cc(-c3c[nH]nc3-c3ccccn3)ccn2)c1 [GW680338],Kd,SRPK1,> 10 µM
CS(=O)(=O)c1ccc(-c2nc3n(c2-c2ccncc2)CCC3)cc1 [SKF-105942],Kd,STK16,> 10 µM
Cl.O=C(Nc1cccc(-c2nn3ncccc3c2-c2ccnc(Nc3cccnc3)n2)c1)c1c(F)cccc1F [GSK312879],Kd,STK36,0.098 µM
